Assay results: PubChem BioAssay AID1159580 (chemical genetic matrix, 2015)
About 2,000 (36%) of roughly 5,500 compounds were called active. Roughly 18% stayed inconclusive and do not appear here. The list shows a part of the results. Values without a mark were called inactive. Rule as the data show it: active = normalized growth mostly below about 0.91 (no sharp cut-off); inconclusive = no clear call, values can overlap the other calls; inactive = mostly above about 0.92.

Test: chemical genetic growth profiling, strain panel (AID 1159580);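 also: tested at 20 µM; growth read once vehicle control cultures reached saturation at 30 °C; 1 = growth at the plate median or of vehicle wells; lower values mean less growth of the strain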
Settings: growth OD

## Cc1cc(=O)n2c(-c3ccc(Cl)cc3)csc2n1
S. cerevisiae deletion strains, locus YAL013W, strain DEP1, hits give low values
  normalized growth: 0.975
S. cerevisiae deletion strains, locus YBR229C, strain ROT2, hits give low values
  normalized growth: 0.954
S. cerevisiae deletion strains, locus YCL061C, strain MRC1, hits give low values
  normalized growth: 0.951
S. cerevisiae deletion strains, locus YDL101C, strain DUN1, hits give low values
  normalized growth: 0.936
S. cerevisiae deletion strains, locus YDR150W, strain NUM1, hits give low values
  normalized growth: 0.976
S. cerevisiae deletion strains, locus YEL061C, strain CIN8, hits give low values
  normalized growth: 0.931
S. cerevisiae deletion strains, locus YGR078C, strain PAC10, hits give low values
  normalized growth: 0.96
S. cerevisiae deletion strains, locus YHR030C, strain SLT2, hits give low values
  normalized growth: 0.712
S. cerevisiae deletion strains, locus YHR087W, strain rtc3, hits give low values
  normalized growth: 0.927
S. cerevisiae deletion strains, locus YJL187C, strain SWE1, hits give low values
  normalized growth: 0.965
S. cerevisiae deletion strains, locus YJR043C, strain POL32, hits give low values
  normalized growth: 0.982
S. cerevisiae deletion strains, locus YJR075W, strain HOC1, hits give low values
  normalized growth: 0.956
S. cerevisiae deletion strains, locus YLR039C, strain RIC1, hits give low values
  normalized growth: 0.892
S. cerevisiae deletion strains, locus YLR058C, strain SHM2 (second series), hits give low values
  normalized growth: 0.956
S. cerevisiae deletion strains, locus YLR085C, strain ARP6, hits give low values
  normalized growth: 0.826
S. cerevisiae deletion strains, locus YLR262C, strain YPT6, hits give low values
  normalized growth: 0.916
S. cerevisiae deletion strains, locus YML094W, strain GIM5, hits give low values
  normalized growth: 0.864 (active)
S. cerevisiae deletion strains, locus YMR219W, strain ESC1, hits give low values
  normalized growth: 0.96
S. cerevisiae deletion strains, locus YMR263W, strain SAP30, hits give low values
  normalized growth: 0.987
S. cerevisiae deletion strains, locus YNL128W, strain TEP1, hits give low values
  normalized growth: 0.972
S. cerevisiae deletion strains, locus YNL153C, strain GIM3, hits give low values
  normalized growth: 0.973
S. cerevisiae deletion strains, locus YNL298W, strain CLA4 (second series), hits give low values
  normalized growth: 0.947
S. cerevisiae deletion strains, locus YNL322C, strain KRE1, hits give low values
  normalized growth: 0.976
S. cerevisiae deletion strains, locus YNR030W, strain Alg12, hits give low values
  normalized growth: 0.943
S. cerevisiae deletion strains, locus YPL055C, strain LGE1, hits give low values
  normalized growth: 0.963
S. cerevisiae deletion strains, locus YPL241C, strain CIN2, hits give low values
  normalized growth: 0.941
S. cerevisiae deletion strains, locus YPR135W, strain CTF4, hits give low values
  normalized growth: 0.764
S. cerevisiae strains, strain wild type, hits give low values
  normalized growth: 0.96
